Experimental data taken from PubChem BioAssay AID686978 (National Center for Advancing Translational Sciences (NCATS), 2013).
Out of some 420,000 compounds screened, about 64,000 (15%) were called active. Roughly 27% stayed inconclusive and do not appear here. Calls come from the whole dose curve; as a rule, active = well fitted inhibition curve with a large enough effect; inconclusive = small, poorly fitted or top-dose-only effect; inactive = flat fitted curve, though single readings scatter. These entries were drawn from the full list. Entries that show only a call come without a potency.

Experiment: qHTS for Inhibitors of human tyrosyl-DNA phosphodiesterase 1 (TDP1): qHTS in cells in absence of CPT; note: nearly all actives have a fitted effect of over 55% in size
Settings: DT40 Tdp1-/- hTDP1 cells, no CPT, ATP luminescence, 48 h; activity change, negative = growth inhibition: at 46.2 µM (top of the series)
Method in brief: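 Camptothecin absent (DMSO only). Human TDP1-complemented DT40 knockout cells, 400 cells/well, 37 °C for minimum 48 hr; ATP measured via CellTiter-Glo, 30 min dark incubation, luminescence.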
Potency is the fitted concentration of half-maximal effect.

Row | SMILES | Potency
1 | Cc1cc(=O)n2nc(N3CCC(C(=O)Nc4c(F)c(F)c(F)c(F)c4F)CC3)sc2n1 | inactive
2 | O=C(N/N=C/c1ccccn1)C12CC3CC(CC(C3)C1)C2 | inactive
3 | COc1ccc(COC(=O)NC(C(=O)O)c2ccccc2)cc1 (configuration not stated) | inactive
4 | CC(=O)c1c(C)[nH]c(C(=O)OCC(=O)Nc2c(C)n(C)n(-c3ccccc3)c2=O)c1C | inactive
5 | C=CCn1c(=NC(=O)c2ccc(S(=O)(=O)N3CCCC3)cc2)sc2cc(NC(C)=O)ccc21 | inactive
6 | O=C(Nc1ccc2c(c1)OCCO2)c1cnccn1 | inactive
7 | O=C(COC(=O)c1ccccc1)c1ccc2c(c1)OCCO2 | inactive
8 | CC(OC(=O)CCC(=O)c1ccccc1)C(=O)Nc1ccc(F)cc1 (configuration not stated) | inactive
9 | CCOC(=O)c1c(-n2cnnn2)sc(C)c1C | inactive
10 | COc1cccc(-n2c(=O)c3c(C)c(C(=O)N(C)C)sc3n(CC(=O)NCCc3ccc(OC)c(OC)c3)c2=O)c1 | inactive
11 | Cc1ccc(S(=O)(=O)N2CCCCC2)cc1C(=O)N1CCN(CCO)CC1 | inactive
12 | COc1ccc(N2CCN(C(=O)CN3C(=O)COc4ccccc43)CC2)cc1 | inactive
13 | O=C(C[C@H]1C/C=C\C[C@@H](NC(=O)OCC2c3ccccc3-c3ccccc32)C(=O)O[C@@H](c2ccccc2)CNC1=O)N[C@H](CO)Cc1ccccc1 | 18.4 µM (active)
14 | CCC(=O)NCc1cc(-c2nn(C)c(=O)c3ccccc23)ccc1OC | inactive
15 | Nc1[nH]c(C(=O)c2ccccc2)c(-c2ccc(Br)cc2)c1C(=O)NC1CC1 | inactive
16 | CCOc1ccc(CCNC(=O)COC(=O)c2ccc(F)c(S(=O)(=O)N3CCOCC3)c2)cc1OCC | inactive
17 | CCCCN(CC)C(=O)C1CCCN(S(=O)(=O)c2cccc3nsnc23)C1 (configuration not stated) | 18.4 µM (active)
18 | COC(=O)Nc1ncc(CN2CCCCC2)s1 | inactive
19 | COc1ccc(Nc2cc(Sc3ccc(OC)cc3)ncn2)cc1 | 16.4 µM (active)
20 | CCN1CCN(C(=O)N[C@@H](C(=O)N[C@@H]2C(=O)N3[C@@H]2SC(C)(C)[C@H]3C(=O)O)c2ccccc2)C(=O)C1=O | inactive
21 | COCCCn1c(SCC(=O)Nc2ccccc2)nnc1-c1ccncc1 | inactive
22 | COc1ccc(CCNC(=O)C2CCN(c3nn4c(=O)cc(C)nc4s3)CC2)cc1OC | inactive
23 | CC(C)C(=O)N1CC(=O)Nc2ccc(F)cc2C1c1ccc(F)cc1 (configuration not stated) | inactive
24 | C/C(=N\NC(=O)c1ccc2ccccc2c1)c1cccnc1 | inactive
25 | Nc1nc(NC(=O)/C=C/c2ccccc2)nn1-c1ccccc1 | inactive
26 | C=CCn1c(SCC(=O)NCCCO)nc2sc3c(c2c1=O)CCC3 | inactive

Row | SMILES | Potency
27 | Cc1cc(C(=O)NNS(=O)(=O)c2ccccc2C(F)(F)F)nn1C(C)(C)C | inactive
28 | O=C1NCCn2nc3ccccc3c21 | inactive
29 | COc1ccccc1C(=O)COC(=O)CNS(=O)(=O)c1ccc(NC(C)=O)cc1 | inactive
30 | CC(=O)N1CCc2c(sc(NC(=O)CCS(=O)(=O)c3ccc(C)cc3)c2C(N)=O)C1 | inactive
31 | COc1ccc(F)cc1C(=O)COC(=O)c1n[nH]c(=O)c2ccccc12 | inactive
32 | CC1(C)O[C@@H]2[C@H](O1)[C@@H](CO)O[C@H]2n1c(N2CCCCC2)nc2c(N)ncnc21 | inactive
33 | O=c1c([N+](=O)[O-])cccn1Cc1ccc(F)cc1Cl | 20.6 µM (active)
34 | O=C(C1CC(=O)N(C2CCCCC2)C1)N1CCN(c2ccccc2)CC1 (configuration not stated) | inactive
35 | Cc1cc(C)c(OCCN2CC(C)OC(C)C2)c(Br)c1 (configuration not stated) | 16.4 µM (active)
36 | OC[C@@H]1CN(Cc2ccc(Cl)cc2)C[C@H](n2cnc3c(NCc4ccncc4)ncnc32)O1 | inactive
37 | Cc1ccnc(NC(=O)CCC(=O)N(CC(=O)NCc2ccccc2)Cc2ccco2)c1 | inactive
38 | Cn1c(SCC(=O)N2CCOCC2)nnc1-c1ccc2ncccc2c1 | inactive
39 | O=C(O)CCC(=O)O | inactive
40 | O=C(NCc1ccccc1)C1c2ccccc2OCC(=O)N1C1CC1 (configuration not stated) | inactive
41 | Cc1ccc(-c2c[n+](=O)c3c(n2[O-])CCC3)cc1 | inactive
42 | O=C1c2ccccc2C(O)N1Cc1ccccc1Cl (configuration not stated) | inactive
43 | CCOC(=O)Nc1ccccc1N1C(=O)c2ccccc2C1=O | inactive
44 | CC(NC(=O)COC(=O)c1ccc(Cl)cc1O)c1ccc(F)cc1 (configuration not stated) | inactive
45 | CC(C)CNC(=O)C(=O)NCC(c1ccc2c(c1)OCO2)N1CCOCC1 (configuration not stated) | inactive
46 | C=CCO/N=C/C1=C(O)C(C(=O)OC)C(C)(C)CC1=O (configuration not stated) | inactive
47 | Cn1c(=NC(=O)CSCC(=O)N2CCOCC2)sc2ccccc21 | inactive
48 | Cc1cc(N2CCN(c3cccc(C(F)(F)F)c3)CC2)n2nc(-c3ccccc3)nc2n1 | inactive
49 | O=C(NCc1ccccc1)[C@H]1C[C@@H]1[C@H](NP(=O)(c1ccccc1)c1ccccc1)c1ccccc1 | 20.6 µM (active)
50 | Clc1ccc(Cc2nnc(-c3cccs3)o2)cc1 | inactive
51 | CCc1ccccc1NC(=O)Cc1cn(C)c2ccccc12 | inactive
52 | CC(=O)C1=C(C)NC(=O)NC1c1cc(Br)ccc1OCC#N (configuration not stated) | inactive

Row | SMILES | Potency
53 | COc1cccc(Cn2c(SCc3ccc(C(=O)N4CCCCC4)cc3)nc3ccncc32)c1 | 20.6 µM (active)
54 | CC(=O)c1c(C)[nH]c(C(=O)OCC(=O)Nc2sc3c(c2C#N)CCCC3)c1C | 16.4 µM (active)
55 | Clc1ccc(-c2csc(-c3ccncc3)n2)cc1 | inactive
56 | CCOc1ccccc1NC(=O)CCS(=O)(=O)c1cccc2nsnc12 | inactive
57 | Cc1ccsc1CNn1cnnc1SCc1ccccc1F | inactive
58 | Cc1csc(/N=C/N(C)C)c1C#N | inactive
59 | COC(=O)N1CCC2(CCCN(c3ccncc3)C2)CC1 | inactive
60 | CC(C)(C)Nc1nc(-c2ccccn2)nc2ccccc12 | 4.11 µM (active)
61 | CNC(=O)c1ccc2nc(NC(C)=O)sc2c1 | inactive
62 | CCN(CC)CCOc1ccc2c(c1)C(=NNC(=O)c1ccccn1)c1cc(OCCN(CC)CC)ccc1-2 | 3.26 µM (active)
63 | O=C(NCC1CCN(Cc2ccccc2Cl)CC1)Nc1cccc(Cl)c1 | 18.4 µM (active)
64 | O=C(CN1CCN(C(=O)c2ccco2)CC1)Nc1ccc(Cl)c(C(F)(F)F)c1 | 16.4 µM (active)
65 | Cc1ccc(-n2c(Cc3cccs3)nnc2SCC(=O)OC(C)C)cc1 | inactive
66 | C/C(Cc1ccccc1)=N\NC(=O)CNC(=O)c1ccccc1Cl | inactive
67 | COc1cc(OC)cc(-c2nnc(SCC(=O)Nc3ccc(C(=O)O)cc3)s2)c1 | inactive
68 | N#CCCN1CCN(S(=O)(=O)c2ccc(S(=O)(=O)NC3CC3)cc2)CC1 | inactive
69 | Cc1cccc(C(C)C)c1NC(=O)COC(=O)C1CC(=O)N(Cc2ccccc2)C1 (configuration not stated) | inactive
70 | O=C(O)CN1C(=O)CC(Cc2ccccc2)C1=O (configuration not stated) | inactive
71 | COC(=O)C[C@H]1C[C@@H]2c3cc(N(C)C)ccc3O[C@@H]2[C@H](CO)O1 | inactive
72 | COC(=O)CSc1nnc(-c2cccnc2)o1 | inactive
73 | O=C(O)c1ccc([N+](=O)[O-])cc1Sc1ccsc1 | inactive
74 | Cc1ccc(C(=O)N2CCN(S(=O)(=O)N3CCOCC3)CC2)cc1 | inactive
75 | CC1(C)CC2CC(C)(CN2c2ncnc3ccc(Br)cc23)C1 (configuration not stated) | 3.26 µM (active)
76 | Cc1n[nH]c(=O)c2c(NC(=O)CSc3ccccc3F)oc(C)c12 | inactive
77 | O=C(Cn1c(-c2cncs2)nc2ccccc21)NC1CCCC1 | inactive
78 | CCOC(=O)c1cn(CC)c2cc(F)c(F)cc2c1=O | inactive

Row | SMILES | Potency
79 | CCc1ccccc1NC(=O)c1cc(-c2ccc3c(c2)OCO3)on1 | inactive
80 | COC(=O)c1cccc(-n2[nH]nnc2=S)c1 | inactive
81 | COc1cccc(C(O)Cc2nc3ccccc3n2C)c1OC (configuration not stated) | inactive
82 | O=C(Nc1cccc(C(F)(F)F)c1)c1cc(Br)cc(Br)c1O | 13.3 µM (active)
83 | Nc1ccc(C(=O)OCC(=O)NC2CCCc3ccccc32)cc1[N+](=O)[O-] (configuration not stated) | inactive
84 | CC(NC(=O)c1ccco1)C(=O)Nc1nc(-c2ccccn2)cs1 (configuration not stated) | 5.8 µM (active)
85 | O=C(c1ccc(Br)o1)N1CCN(CCOc2ccccc2)CC1 | inactive
86 | CCOC(=O)C1CCN(C(=O)C2CCCN(S(=O)(=O)c3ccc(OC)c(Cl)c3)C2)CC1 (configuration not stated) | 11.6 µM (active)
87 | C=CCNC(=O)c1cc(-c2ccccc2O)on1 | inactive
88 | Cc1c(/C=N\NC(=O)c2cc3ccccc3o2)c2ccccc2n1C | 3.66 µM (active)
89 | N[C@H]1CN(c2c(F)cc3c(=O)c(C(=O)O)cn(C4C[C@H]4F)c3c2Cl)CC12CC2 (some centres not stated) | inactive
90 | CCOc1ccc2nc(Nc3nc4ccc(NC(C)=O)cc4s3)sc2c1 | 10.3 µM (active)
91 | Cc1cccc(NC(=O)c2ccc([N+](=O)[O-])o2)c1 | 9.2 µM (active)
92 | CCN(CC(=O)Nc1ccc(NC(C)=O)cc1)C(=O)C1CC(=O)N(Cc2ccc(C)cc2)C1 (configuration not stated) | inactive
93 | Cc1cccc(-n2c(SCC(=O)Nc3cccc(S(=O)(=O)NC4=NCCCCC4)c3)nc3ccccc3c2=O)c1C | 16.4 µM (active)
94 | CC1CCCCC12NC(=O)N(CC(=O)OCC(=O)NCc1ccc(F)cc1)C2=O (configuration not stated) | inactive
95 | CC1CN(c2nc(Nc3ccccc3)nc(N)c2[N+](=O)[O-])CC(C)O1 (configuration not stated) | 14.6 µM (active)
96 | CC(C)NC(=O)Nc1ccc2c(c1)C(=O)N([C@H](C)CO)C[C@H](C)[C@@H](CN(C)Cc1ccc(C(F)(F)F)cc1)OCCCC[C@@H](C)O2 | inactive
97 | COc1cc(OC)c(C(=O)NC2CC(C)(C)NC(C)(C)C2)cc1OC | inactive
98 | Cc1ccc(C(=O)Nc2ncccc2C)cc1S(=O)(=O)N1CCOCC1 | inactive
99 | CCc1ccc(-c2nn(-c3ccccc3C)cc2C(=O)N2CCN(C3CCS(=O)(=O)C3)CC2)cc1 (configuration not stated) | inactive
100 | CC1C(c2ccccc2)=[N+]([O-])C2(CCCC2)N1O (configuration not stated) | inactive
101 | Cc1cccc(C)c1NC(=O)COC(=O)c1ccccc1O | inactive
102 | CC1C(=O)N(Cc2cn(Cc3ccco3)nn2)CCS(=O)(=O)N1Cc1ccc(-c2cccc(CO)c2)cc1 (configuration not stated) | 9.2 µM (active)
